Targets with a hit are over-represented here; the source holds about 7,900 in all. About 0.6% of all pairs of compound and target were hits.
Tests used:
Test in all cases: log2 fold change, soluble protein after heating vs DMSO (PISA); higher = thermal stabilisation; K562 cells, 10 uM, 30 min; active = over 0.2 and 3.5 SD of the protein, either way, in both replicates (recomputed)
[1] = compound: C1=CC=C(C=C1)[C@H](COC2=CC3=C(C=C2)NC(=O)N3)NC(=O)C4=CC=CN(C4=O)CC5=CC(=C(C=C5)F)F
Summary of the method: (§1)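 K562 cells at 2×10^6 cells/mL were treated for 30 min with 10 μM compound, and aliquots were heated for 3 min over 48°C-58°C before pooling. Extraction used PBS with 0.5% NP-40 at 4°C, and soluble protein was the supernatant after 21,000xg for 90 min, measured by TMTpro 16plex LC-MS/MS with channel sums equalised. Thermal stability values, relative to control samples and from duplicates, are log2 fold changes.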

[2] = compound: CC1=C(SC2=C1C(=N[C@H](C3=NN=C(N32)C)CC(=O)N)C4=CC=C(C=C4)Cl)C
Summary of the method: as §1

[3] = compound: CC1=C2C(=CC=C1)N=C(N(C2=O)C3=CC=CC=C3C)CN4C=NC5=C(N=CN=C54)N
Summary of the method: as §1

[4] = compound: Cc1sc2c(c1C)C(c1ccc(Cl)cc1)=N[C@@H](CC(=O)OC(C)(C)C)c1nnc(C)n1-2
Summary of the method: as §1

[5] = compound: c1ccc([C@@H]2C[C@H]2NC2CCNCC2)cc1
Summary of the method: as §1

Measured: log2 fold change

SRPRB (UniProt Q9Y5M8)
inactive: [1] -0.005 | [2] 0.014 | [3] 0.034 | [4] -0.017 | [5] -0.016

SPTBN4 (UniProt Q9H254)
inactive: [1] -0.058 | [2] -0.083 | [3] 0.148 | [4] 0.014 | [5] -0.001

SLC38A7 (UniProt Q9NVC3)
Sequence of UniProt Q9NVC3 (Q9NVC3 whole entry, looked up): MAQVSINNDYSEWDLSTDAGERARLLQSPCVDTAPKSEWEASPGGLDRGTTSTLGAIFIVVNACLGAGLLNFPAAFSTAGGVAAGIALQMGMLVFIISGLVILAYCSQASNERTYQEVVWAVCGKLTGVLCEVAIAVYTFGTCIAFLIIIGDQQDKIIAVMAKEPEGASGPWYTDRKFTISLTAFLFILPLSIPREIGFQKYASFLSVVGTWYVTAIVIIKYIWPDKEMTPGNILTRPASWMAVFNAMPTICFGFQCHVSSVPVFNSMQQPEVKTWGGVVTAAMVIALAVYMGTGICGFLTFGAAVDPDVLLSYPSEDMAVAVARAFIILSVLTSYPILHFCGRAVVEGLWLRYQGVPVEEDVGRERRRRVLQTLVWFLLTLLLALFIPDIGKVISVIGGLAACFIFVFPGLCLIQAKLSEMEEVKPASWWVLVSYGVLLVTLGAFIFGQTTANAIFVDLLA
inactive: [1] 0.021 | [2] -0.031 | [3] -0.004 | [4] -0.035 | [5] 0.117

SLC8B1 (UniProt Q6J4K2)
Sequence of UniProt Q6J4K2 (Q6J4K2 whole entry, looked up): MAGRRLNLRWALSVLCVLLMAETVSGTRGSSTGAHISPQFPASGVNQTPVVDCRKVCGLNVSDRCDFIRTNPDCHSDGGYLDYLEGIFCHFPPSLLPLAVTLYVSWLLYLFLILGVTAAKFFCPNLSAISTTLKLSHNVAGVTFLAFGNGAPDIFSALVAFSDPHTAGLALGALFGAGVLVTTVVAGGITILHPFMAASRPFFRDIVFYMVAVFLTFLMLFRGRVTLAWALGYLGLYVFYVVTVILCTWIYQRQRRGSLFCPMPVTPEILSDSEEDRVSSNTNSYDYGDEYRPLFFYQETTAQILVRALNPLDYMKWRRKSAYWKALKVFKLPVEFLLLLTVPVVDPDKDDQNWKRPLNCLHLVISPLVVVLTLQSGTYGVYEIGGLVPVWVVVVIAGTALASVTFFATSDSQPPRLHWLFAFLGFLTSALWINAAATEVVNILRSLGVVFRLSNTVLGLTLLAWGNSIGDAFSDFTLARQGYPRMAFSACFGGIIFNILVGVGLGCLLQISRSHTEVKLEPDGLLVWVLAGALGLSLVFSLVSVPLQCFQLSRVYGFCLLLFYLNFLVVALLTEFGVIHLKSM
inactive: [1] 0.094 | [2] 0.178 | [3] 0.019 | [5] -0.049

SLC25A42 (UniProt Q86VD7)
inactive: [1] 0.073 | [2] 0.051 | [3] -0.019 | [4] -0.005 | [5] 0.003

TANGO6 (UniProt Q9C0B7)
inactive: [1] -0.139 | [2] 0.052 | [4] 0.018 | [5] -0.086

SUPT5H isoform 2 (UniProt O00267)
inactive: [3] -0.015

SNX2 isoform 2 (UniProt O60749)
inactive: [1] 0.092 | [2] 0.217 | [3] 0.094 | [5] 0.066

SMARCA4 (UniProt P51532)
Sequence of UniProt P51532 (P51532 whole entry, looked up): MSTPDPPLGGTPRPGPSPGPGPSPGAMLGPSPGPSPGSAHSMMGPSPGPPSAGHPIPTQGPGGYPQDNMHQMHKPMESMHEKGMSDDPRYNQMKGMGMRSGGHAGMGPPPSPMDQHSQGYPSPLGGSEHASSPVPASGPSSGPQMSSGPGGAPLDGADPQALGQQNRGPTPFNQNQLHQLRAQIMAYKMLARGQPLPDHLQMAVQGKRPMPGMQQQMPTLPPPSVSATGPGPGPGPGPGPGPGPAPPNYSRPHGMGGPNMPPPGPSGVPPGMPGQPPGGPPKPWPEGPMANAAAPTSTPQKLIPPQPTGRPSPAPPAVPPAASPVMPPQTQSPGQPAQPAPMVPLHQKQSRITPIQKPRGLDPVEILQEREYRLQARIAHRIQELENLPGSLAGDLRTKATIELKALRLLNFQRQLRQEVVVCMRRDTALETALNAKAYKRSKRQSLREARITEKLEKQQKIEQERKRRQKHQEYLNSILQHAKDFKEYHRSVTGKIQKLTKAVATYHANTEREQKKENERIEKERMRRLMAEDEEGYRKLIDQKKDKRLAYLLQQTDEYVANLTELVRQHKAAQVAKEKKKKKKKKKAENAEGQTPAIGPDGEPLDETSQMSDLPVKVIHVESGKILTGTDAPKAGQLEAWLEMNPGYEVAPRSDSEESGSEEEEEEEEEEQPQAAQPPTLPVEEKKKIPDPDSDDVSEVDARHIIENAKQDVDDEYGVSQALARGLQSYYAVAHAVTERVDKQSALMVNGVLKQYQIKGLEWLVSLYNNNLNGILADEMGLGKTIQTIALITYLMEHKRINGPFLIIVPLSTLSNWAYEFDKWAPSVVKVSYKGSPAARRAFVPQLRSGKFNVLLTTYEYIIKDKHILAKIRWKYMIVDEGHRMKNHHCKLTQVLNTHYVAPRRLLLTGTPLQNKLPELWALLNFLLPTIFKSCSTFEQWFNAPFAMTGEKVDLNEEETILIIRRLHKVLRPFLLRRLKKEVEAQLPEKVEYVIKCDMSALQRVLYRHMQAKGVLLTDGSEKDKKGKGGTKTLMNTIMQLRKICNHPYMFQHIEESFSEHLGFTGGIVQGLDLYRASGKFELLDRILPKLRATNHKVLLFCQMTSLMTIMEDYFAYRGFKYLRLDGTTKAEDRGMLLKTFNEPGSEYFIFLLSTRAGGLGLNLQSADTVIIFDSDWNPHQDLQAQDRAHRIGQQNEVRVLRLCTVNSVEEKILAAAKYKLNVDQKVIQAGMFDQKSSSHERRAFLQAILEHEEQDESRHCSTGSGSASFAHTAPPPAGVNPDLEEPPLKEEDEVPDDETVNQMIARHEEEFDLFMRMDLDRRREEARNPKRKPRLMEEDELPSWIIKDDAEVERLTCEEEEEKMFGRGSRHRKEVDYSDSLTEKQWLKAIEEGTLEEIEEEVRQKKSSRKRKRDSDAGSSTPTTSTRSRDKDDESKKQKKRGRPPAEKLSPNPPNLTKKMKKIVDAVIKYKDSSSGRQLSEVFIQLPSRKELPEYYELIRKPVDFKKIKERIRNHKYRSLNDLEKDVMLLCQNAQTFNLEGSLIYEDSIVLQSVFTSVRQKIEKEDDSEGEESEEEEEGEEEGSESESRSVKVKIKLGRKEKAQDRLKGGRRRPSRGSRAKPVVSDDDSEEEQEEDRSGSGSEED
inactive: [1] 0.073 | [2] -0.023 | [3] 0.244 | [5] -0.027

SLC35B4 (UniProt Q969S0)
Sequence of UniProt Q969S0 (Q969S0 whole entry, looked up): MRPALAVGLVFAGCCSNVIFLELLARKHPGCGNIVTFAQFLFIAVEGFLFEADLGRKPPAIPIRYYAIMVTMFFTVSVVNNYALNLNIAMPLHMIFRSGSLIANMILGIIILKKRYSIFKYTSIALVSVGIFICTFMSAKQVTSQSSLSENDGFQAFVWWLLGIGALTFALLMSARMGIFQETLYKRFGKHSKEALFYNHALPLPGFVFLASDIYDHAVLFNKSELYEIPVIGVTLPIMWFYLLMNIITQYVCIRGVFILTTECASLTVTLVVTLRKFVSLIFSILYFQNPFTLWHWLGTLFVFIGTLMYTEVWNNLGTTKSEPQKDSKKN
inactive: [1] 0.061 | [3] -0.069 | [4] -0.137

THAP9 (UniProt Q9H5L6)
inactive: [1] 0.093 | [2] 0.167 | [5] -0.046

TDP1 (UniProt Q9NUW8)
inactive: [2] 0.068 | [5] 0.054

SMAP2 (UniProt Q8WU79)
Sequence of UniProt Q8WU79 (Q8WU79 whole entry, looked up): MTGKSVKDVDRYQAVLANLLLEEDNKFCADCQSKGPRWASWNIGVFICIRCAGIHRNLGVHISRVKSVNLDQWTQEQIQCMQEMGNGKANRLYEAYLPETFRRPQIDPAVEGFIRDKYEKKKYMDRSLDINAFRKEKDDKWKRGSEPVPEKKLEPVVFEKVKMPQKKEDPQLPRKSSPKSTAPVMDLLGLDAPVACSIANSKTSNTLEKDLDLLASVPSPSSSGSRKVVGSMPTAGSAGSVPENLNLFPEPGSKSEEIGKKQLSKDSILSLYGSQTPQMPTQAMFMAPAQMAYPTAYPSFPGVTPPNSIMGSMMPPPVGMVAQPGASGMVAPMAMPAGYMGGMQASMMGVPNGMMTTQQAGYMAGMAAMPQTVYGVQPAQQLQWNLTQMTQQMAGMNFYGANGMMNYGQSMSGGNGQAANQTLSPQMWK
inactive: [1] -0.041 | [2] 0.013 | [3] 0.086 | [4] 0.001 | [5] 0.011

SSBP4 (UniProt U3KPY3)
inactive: [3] 0

SLC46A1 (UniProt Q96NT5)
inactive: [2] -0.09 | [3] 0.075 | [4] 0.024 | [5] 0.256

TC2N (UniProt Q8N9U0)
inactive: [3] 0.053 | [4] 0.08

SNUPN (UniProt O95149)
inactive: [1] -0.027 | [2] 0.051 | [3] 0.067 | [4] 0.03 | [5] 0.021

SLC39A1 (UniProt Q9NY26)
inactive: [2] -0.156 | [5] 0.053

TARBP1 (UniProt Q13395)
Sequence of UniProt Q13395 (Q13395 whole entry, looked up): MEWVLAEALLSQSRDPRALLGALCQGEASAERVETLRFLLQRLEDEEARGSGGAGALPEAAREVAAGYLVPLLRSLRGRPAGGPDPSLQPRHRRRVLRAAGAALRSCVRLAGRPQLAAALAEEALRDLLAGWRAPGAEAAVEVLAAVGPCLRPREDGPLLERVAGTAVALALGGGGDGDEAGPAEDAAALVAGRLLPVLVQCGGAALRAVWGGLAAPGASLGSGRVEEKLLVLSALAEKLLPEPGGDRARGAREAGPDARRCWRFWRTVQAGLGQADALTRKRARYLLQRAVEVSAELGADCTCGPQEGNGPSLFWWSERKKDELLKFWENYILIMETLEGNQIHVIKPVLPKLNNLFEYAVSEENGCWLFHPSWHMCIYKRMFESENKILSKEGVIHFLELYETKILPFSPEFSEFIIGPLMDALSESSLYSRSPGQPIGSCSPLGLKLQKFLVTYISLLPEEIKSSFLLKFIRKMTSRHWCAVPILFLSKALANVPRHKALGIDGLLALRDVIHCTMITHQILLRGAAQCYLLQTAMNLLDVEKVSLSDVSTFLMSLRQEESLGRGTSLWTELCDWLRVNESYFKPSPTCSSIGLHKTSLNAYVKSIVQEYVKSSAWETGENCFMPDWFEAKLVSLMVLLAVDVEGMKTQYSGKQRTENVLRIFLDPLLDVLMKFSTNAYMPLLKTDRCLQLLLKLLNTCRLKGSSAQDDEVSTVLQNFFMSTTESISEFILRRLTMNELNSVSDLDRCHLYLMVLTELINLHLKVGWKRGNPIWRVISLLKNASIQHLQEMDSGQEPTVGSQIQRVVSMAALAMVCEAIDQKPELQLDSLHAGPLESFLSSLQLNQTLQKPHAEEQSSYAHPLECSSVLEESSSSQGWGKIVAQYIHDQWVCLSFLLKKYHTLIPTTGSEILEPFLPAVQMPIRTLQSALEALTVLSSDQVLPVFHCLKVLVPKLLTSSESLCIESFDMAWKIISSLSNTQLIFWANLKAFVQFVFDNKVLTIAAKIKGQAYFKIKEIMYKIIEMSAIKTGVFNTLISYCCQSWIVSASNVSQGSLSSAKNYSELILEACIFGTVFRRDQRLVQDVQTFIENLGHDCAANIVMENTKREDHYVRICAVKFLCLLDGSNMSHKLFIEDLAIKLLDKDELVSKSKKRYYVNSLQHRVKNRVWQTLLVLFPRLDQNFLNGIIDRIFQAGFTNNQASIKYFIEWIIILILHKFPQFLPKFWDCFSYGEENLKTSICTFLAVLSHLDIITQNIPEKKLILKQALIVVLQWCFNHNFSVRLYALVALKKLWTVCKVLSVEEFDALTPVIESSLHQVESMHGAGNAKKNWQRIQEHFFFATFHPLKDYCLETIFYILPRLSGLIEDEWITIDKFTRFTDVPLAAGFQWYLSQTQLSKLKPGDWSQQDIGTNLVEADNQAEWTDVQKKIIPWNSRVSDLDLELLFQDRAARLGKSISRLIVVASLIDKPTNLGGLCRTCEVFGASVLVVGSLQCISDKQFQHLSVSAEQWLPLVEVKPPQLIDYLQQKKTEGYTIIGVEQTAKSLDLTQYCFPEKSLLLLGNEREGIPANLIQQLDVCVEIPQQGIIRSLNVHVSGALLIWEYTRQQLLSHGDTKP
inactive: [1] -0.058 | [2] 0.048 | [3] 0.081 | [4] -0.073 | [5] -0.027

TAOK2 (UniProt Q9UL54)
inactive: [4] 0.026

SUN1 isoform 9 (UniProt O94901)
inactive: [2] -0.114 | [3] 0.013 | [4] 0.109 | [5] 0.018

SMARCB1 (UniProt Q12824)
inactive: [2] 0.057 | [3] -0.041 | [4] 0.015 | [5] 0.18

SUGP1 (UniProt Q8IWZ8)
inactive: [1] 0 | [2] -0.001 | [3] 0.066 | [4] -0.046 | [5] 0.019
